ATXN2 expr inh = Primary qHTS for Inhibitors of ATXN expression; Potency, µM (top dose mostly 57 µM), for the others: at the top dose activity change, negative = inhibition, hits mostly inhibitors; actives 0.72% (n = 360,000); HEK-293 ATXN2-luciferase reporter, luminescence, 24 h; also: potency is read from the fitted curve at half-maximal effect; % is scaled to controls: 0 for no effect and ±100 for the full control effect; nearly all actives have a fitted effect of over 55% in size
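qHTS (up to 57 uM final) was run with 24 h compound exposure of reporter cells at 37 °C. Each well was multiplexed: SteadyGlo luminescence measured ATXN2-luciferase expression after a fluorogenic Gly-Phe-AFC viability readout (25 uM final).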
DRD3 agonist = qHTS of D3 Dopamine Receptor Agonist: qHTS; D3R DiscoveRx beta-arrestin cells, luminescence, 90 min; actives 0.58% (n = 410,000); max activation, %; D(3) dopamine receptor (Homo sapiens), P35462; AID 652048, 2013; in the data active = max activation above about 30%; also: 0% is about no effect
Target sequence (P35462 whole entry, looked up): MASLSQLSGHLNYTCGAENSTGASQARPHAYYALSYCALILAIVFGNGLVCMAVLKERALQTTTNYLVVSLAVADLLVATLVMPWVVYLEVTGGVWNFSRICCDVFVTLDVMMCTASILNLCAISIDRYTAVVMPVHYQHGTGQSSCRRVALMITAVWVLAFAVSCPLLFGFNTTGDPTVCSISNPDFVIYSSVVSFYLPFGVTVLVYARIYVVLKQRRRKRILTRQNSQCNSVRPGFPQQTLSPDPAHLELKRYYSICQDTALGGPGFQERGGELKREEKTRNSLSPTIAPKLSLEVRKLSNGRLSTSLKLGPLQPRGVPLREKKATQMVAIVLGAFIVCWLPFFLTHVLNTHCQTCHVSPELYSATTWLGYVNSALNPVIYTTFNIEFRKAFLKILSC
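Agonist mode: compounds and dopamine controls were applied to plated cells for 90 min at 37 degrees C after an overnight attachment at 1500 cells/well. Luminescent read-out followed 30 - 60 minutes at room temperature with DiscoveRx detection reagent.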
TGFb inhibitor = qHTS for Inhibitors of TGF-b; AID 588855, 2011; actives 1.2% (n = 410,000); HepG2 CAGA-GFP TGF-b/SMAD3 reporter, GFP fluorescence, 18 h; TGF-beta stimulated, 500 pg/mL final; Potency, µM (highest dose often 46.1 µM), for the others: at the highest dose activity, negative = inhibition, actives largely listed as inhibitors; also: potency is read from the fitted curve at half-maximal effect; % is scaled to controls: 0 for no effect and ±100 for the full control effect; nearly all actives have a fitted effect of over 65% in size
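Using HEPG2 CAGA-GFP reporter cells at 1000 cells/well, we pinned test compounds, stimulated with recombinant TGF-beta (500 pg/mL final) and measured total well GFP after 18 h.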
HepG2 tox-1 = qHTS for Inhibitors of TGF-b: Cytotox Counterscreen; HepG2 CAGA-GFP viability, ATP luminescence, 18 h; Potency, µM (highest dose often 46.1 µM), without a hit: top-dose activity change, negative = cytotoxicity, actives largely listed as cytotoxic; actives 0.76% (n = 410,000); AID 588856, 2011; also: potency is read from the fitted curve at half-maximal effect
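CellTiter-Glo luminescence gave cytotoxicity after 18 hours at 37 degrees C. The cells were HepG2 CAGA-GFP in 1% FBS DMEM, stimulated with 500 pg/mL TGF-beta after compound addition. %Activity was normalised to no-cell wells (complete cell-killing) and DMSO (no toxicity), and curves were fitted and classified.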
ATXN viability = Viability Counterscreen for Primary qHTS for Inhibitors of ATXN expression. S2 cells (HEK-293 line with an ATXN2-luciferase reporter) viability, CellTiter-Fluor protease fluorescence, 24 h. Potency, µM (series often up to 56.7 µM), actives largely listed as cytotoxic. actives 0.49% (n = 400,000). AID 651635, 2014; also: potency is read from the fitted curve at half-maximal effect; nearly all actives have a fitted effect of over 40% in size
DRD3 antagonist = qHTS of D3 Dopamine Receptor Antagonist: qHTS; D(3) dopamine receptor (Homo sapiens), P35462; D3R cells, DiscoveRx beta-arrestin luminescence, antagonist mode; hits give low values; max response, negative = inhibition, %; actives 2.5% (n = 360,000); AID 652054, 2013; in the data active = max response below about -50%; inconclusive = no clear call, values can overlap the other calls; also: % is scaled to controls: 0 for no effect and ±100 for the full control effect
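Cells expressing the human receptor were seeded at 1500 cells/well, incubated overnight at 37 degrees C in 5% CO2, then exposed to library compounds with dopamine controls for 90 minutes at 37 degrees C before luminescent detection.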
TGFb CAGA inh = qHTS for Inhibitors of TGF-b: Confirmation of Cherry Picks. shares compounds with TGFb inhibitor. HepG2 CAGA-GFP TGF-b reporter, GFP fluorescence, 18 h; cells stimulated with TGF-beta, 500 pg/mL. Potency, µM (doses to about 46.1 µM), for inactives: at the top dose activity, negative = inhibition, most hits filed as inhibitors. actives 63% (n = 1,600). AID 720534, 2013; also: potency is read from the fitted curve at half-maximal effect; % is scaled to controls: 0 for no effect and ±100 for the full control effect; nearly all actives have a fitted effect of over 65% in size
HepG2 tox-2 = qHTS for Inhibitors of TGF-b: Cytotox Counterscreen for Cherry Picks | HepG2 CAGA-GFP viability, ATP luminescence, 18 h; cells stimulated with TGF-beta, 500 pg/mL | actives 27% (n = 1,600) | Potency, µM (series often up to 46.1 µM), for inactives: at the highest dose activity, negative = cytotoxicity, hits mostly inhibitors | AID 720535, 2013 | shares compounds with TGFb inhibitor; also: potency is read from the fitted curve at half-maximal effect; % is scaled to controls: 0 for no effect and ±100 for the full control effect; nearly all actives have a fitted effect of over 70% in size
CCL64 TGFb inh = qHTS for Inhibitors of TGF-b: CCL64 Cells Orthogonal Assay for Cherry Picks. actives 41% (n = 1,600). shares compounds with TGFb inhibitor. AID 720536, 2013. CCL64 CAGA-GFP reporter, TGF-b stimulated, GFP fluorescence, 18 h. Potency, µM (series often up to 46.1 µM), inactives show top-dose activity, negative = inhibition, hits mostly inhibitors; also: potency is read from the fitted curve at half-maximal effect; nearly all actives have a fitted effect of over 65% in size
COP TGFb inh = qHTS for Inhibitors of TGF-b: Hit Validation in HepG2 Cells using COP promoter; shares compounds with TGFb inhibitor; HepG2 COP-GFP TGF-b reporter, GFP fluorescence, 18 h; cells stimulated by added recombinant TGF-beta; Potency, µM (highest dose often 46.1 µM), inactives show at the top dose activity, negative = inhibition, usual class: inhibitors; actives 3% (n = 1,600); AID 720537, 2013; also: potency is read from the fitted curve at half-maximal effect; nearly all actives have a fitted effect of over 70% in size
Starred values were filed as active, the others as inactive; i = inactive; ? = inconclusive; nt = no result shown. Shown are actives, neighbours in structure and some others; about 4.7% of the full set was active somewhere. Unless noted, calls follow the shape of the dose curve; as a rule, active = well fitted curve in the direction sought with a large enough effect; inconclusive = small, poorly fitted or top-dose-only effect, or another doubt; inactive = no such curve, though single readings can be large; an effect the other way counts as inactive or inconclusive.

SMILES	ATXN2 expr inh	DRD3 agonist	TGFb inhibitor	HepG2 tox-1	ATXN viability	DRD3 antagonist	TGFb CAGA inh	HepG2 tox-2	CCL64 TGFb inh	COP TGFb inh
O=C1c2ccccc2C(=O)c2c1oc(C(F)(F)F)c2C(=O)c1ccccc1	?	-20	1.1µM*	1.1µM*	?	-70*	4.6µM*	4.1µM*	4.6µM*	3.7µM*
CCn1ccc(NS(=O)(=O)c2ccc(N)cc2)nc1=O	1%	nt	nt	nt	i	nt	nt	nt	nt	nt
Cc1ccc(CNC(=O)c2cc3c(C)nc4ccccc4c3o2)cc1	?	2	?	-15%	?	23	18µM*	-25%	-8%	24%
CCOc1ccc(-n2cc(C(=O)c3cc(Cl)ccc3O)cc(C#N)c2=O)cc1	-27%	5	13µM*	-22%	nt	0	-81%	?	?	53%
Cc1cscc1-c1ccc(C(=O)Nc2c(C)cccc2C)o1	-28%	-13	14µM*	-25%	?	-23	12µM*	-13%	-29%	17%
O=C(NC1CCCCCC1)c1ccc(CS(=O)c2cccc(Cl)c2)o1 (centres undefined)	nt	-12	-23%	-3%	nt	nt	nt	nt	nt	nt
COCCN(C(=O)COC(=O)c1ccccc1Nc1ccccc1)c1c(N)n(Cc2ccccc2)c(=O)[nH]c1=O	?	6	11µM*	-3%	?	-23	15µM*	-28%	1.6µM*	20%
C=CCNc1ncnc2c1ncn2C1OC(CO)C(O)C1O (centres undefined)	-7%	-1	10µM*	7.9µM*	i	3	10µM*	?	-18%	28%
CCOc1ccc(CCN2C(=S)N([C@@H](Cc3ccc(O)cc3)CN3CCC[C@@H]3CN3C(=S)NC[C@@H]3CC(C)C)C[C@@H]2Cc2ccccc2)cc1	0%	-11	?	-10%	?	0	?	-3%	?	15%
COc1cccc(CNC(=O)c2c(OC)cc(=O)n3c2CCN(C(=O)c2ccc(C)s2)CC3)c1	nt	nt	nt	nt	i	nt	nt	nt	nt	nt
COc1ccc(C2=NN(C(=O)COC(=O)c3ccc(S(C)(=O)=O)c([N+](=O)[O-])c3)C(c3ccco3)C2)cc1 (centres undefined)	?	-12	8.9µM*	8.9µM*	nt	-56*	?	?	2.9µM*	?
COc1ccc(OC)c(NC(=O)c2nc(SCc3ccc(F)cc3)ncc2Cl)c1	nt	3	-6%	-7%	nt	nt	nt	nt	nt	nt
